Experimental findings from ChEMBL document CHEMBL1961873, “Compounds: GSK PKIS; Assays: Nanosyn kinase panel” (2012) are described below.

Assay [1] addresses Mast/stem cell growth factor receptor Kit (Homo sapiens) (UniProt P10721). Particulars: at 1 µM.
Assay [2] has as its system Mast/stem cell growth factor receptor Kit (Homo sapiens), P10721 [D816V]. Particulars: at 0.1 µM.
Assay [3] has the same test system. Particulars: at 1 µM.
In assay [4] the test system is Mast/stem cell growth factor receptor Kit (Homo sapiens), P10721 [T670I]. Particulars: at 0.1 µM.
Chain of Mast/stem cell growth factor receptor Kit (Homo sapiens), P10721 [T670I] (P10721 whole entry T670I): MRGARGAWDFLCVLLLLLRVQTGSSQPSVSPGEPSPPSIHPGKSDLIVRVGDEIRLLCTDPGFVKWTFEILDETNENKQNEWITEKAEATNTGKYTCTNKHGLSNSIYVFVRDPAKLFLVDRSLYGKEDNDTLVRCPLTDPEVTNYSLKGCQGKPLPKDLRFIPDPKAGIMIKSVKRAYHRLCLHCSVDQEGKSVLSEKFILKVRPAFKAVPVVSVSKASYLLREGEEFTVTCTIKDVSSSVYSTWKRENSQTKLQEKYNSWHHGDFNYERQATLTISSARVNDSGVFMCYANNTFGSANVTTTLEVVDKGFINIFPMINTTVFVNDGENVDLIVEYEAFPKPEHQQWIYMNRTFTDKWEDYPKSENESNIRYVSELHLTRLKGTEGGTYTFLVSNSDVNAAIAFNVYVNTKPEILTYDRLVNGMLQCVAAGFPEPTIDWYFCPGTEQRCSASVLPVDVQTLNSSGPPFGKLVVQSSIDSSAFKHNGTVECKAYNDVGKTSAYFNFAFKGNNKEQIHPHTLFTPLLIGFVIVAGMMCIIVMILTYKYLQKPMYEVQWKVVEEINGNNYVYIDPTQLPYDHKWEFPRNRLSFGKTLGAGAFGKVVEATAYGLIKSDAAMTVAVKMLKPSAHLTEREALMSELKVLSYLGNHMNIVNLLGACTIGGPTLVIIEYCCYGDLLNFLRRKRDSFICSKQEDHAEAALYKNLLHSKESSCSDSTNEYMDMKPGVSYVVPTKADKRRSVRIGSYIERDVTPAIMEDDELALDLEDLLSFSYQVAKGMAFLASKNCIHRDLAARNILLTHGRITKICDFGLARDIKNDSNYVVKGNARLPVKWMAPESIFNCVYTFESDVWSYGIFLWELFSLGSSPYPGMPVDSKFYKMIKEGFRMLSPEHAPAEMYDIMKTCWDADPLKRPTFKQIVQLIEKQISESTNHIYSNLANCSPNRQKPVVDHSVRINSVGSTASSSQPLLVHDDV
Assay [5] has the same test system. Particulars: at 1 µM.
Assay [6] relates to Mast/stem cell growth factor receptor Kit (Homo sapiens), P10721 [V560G]. Particulars: at 0.1 µM.
Chain of Mast/stem cell growth factor receptor Kit (Homo sapiens), P10721 [V560G] (P10721 whole entry V560G): as the sequence (P10721 whole entry T670I) above, with V560G, I670T counted along it
For assay [7] the test system is unchanged. Particulars: at 1 µM.
Assay [8] concerns the target Tyrosine-protein kinase Lck (Homo sapiens) (UniProt P06239). Particulars: at 0.1 µM.
Assay [9] shares this target. Particulars: at 1 µM.
Assay [10] deals with Leukocyte tyrosine kinase receptor (Homo sapiens) (UniProt P29376). Particulars: at 0.1 µM.
Chain of Leukocyte tyrosine kinase receptor (Homo sapiens) (P29376 whole entry): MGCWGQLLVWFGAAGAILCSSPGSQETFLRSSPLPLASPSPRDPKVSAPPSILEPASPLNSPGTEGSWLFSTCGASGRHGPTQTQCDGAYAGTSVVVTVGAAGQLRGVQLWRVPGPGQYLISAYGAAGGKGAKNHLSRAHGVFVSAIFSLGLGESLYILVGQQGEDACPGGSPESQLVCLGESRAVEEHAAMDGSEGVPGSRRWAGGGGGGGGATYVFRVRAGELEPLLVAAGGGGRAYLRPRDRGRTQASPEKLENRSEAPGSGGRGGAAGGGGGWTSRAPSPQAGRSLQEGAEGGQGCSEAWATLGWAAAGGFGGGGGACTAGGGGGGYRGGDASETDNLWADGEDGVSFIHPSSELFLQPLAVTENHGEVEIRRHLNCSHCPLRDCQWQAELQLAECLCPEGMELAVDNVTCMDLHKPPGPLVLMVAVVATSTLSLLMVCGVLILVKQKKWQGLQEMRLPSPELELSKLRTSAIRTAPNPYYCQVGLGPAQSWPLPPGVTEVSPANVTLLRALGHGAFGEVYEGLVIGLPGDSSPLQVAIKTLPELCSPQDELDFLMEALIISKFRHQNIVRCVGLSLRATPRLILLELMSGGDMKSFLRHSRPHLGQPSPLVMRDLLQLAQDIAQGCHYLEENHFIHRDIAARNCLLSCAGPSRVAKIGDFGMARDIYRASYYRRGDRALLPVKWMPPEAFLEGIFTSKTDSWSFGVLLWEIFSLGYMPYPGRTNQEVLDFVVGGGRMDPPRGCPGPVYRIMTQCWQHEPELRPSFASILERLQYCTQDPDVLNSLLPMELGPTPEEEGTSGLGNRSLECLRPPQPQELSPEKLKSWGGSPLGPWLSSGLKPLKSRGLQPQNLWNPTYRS
Assay [11] has the same target. Particulars: at 1 µM.
Assay [12] has as its target Tyrosine-protein kinase Lyn (Homo sapiens) (UniProt P07948). Particulars: at 0.1 µM.
Assay [13] shares this target. Particulars: at 1 µM.
Assay [14] shares this target. Particulars: at 0.1 µM. The source holds these as a separate data set.
Assay [15] shares this target. Particulars: at 1 µM. This is another data set of the same source.
In assay [16] the target is T1, Tyrosine-protein kinase Mer (Homo sapiens) (UniProt Q12866).
T1 sequence (whole entry): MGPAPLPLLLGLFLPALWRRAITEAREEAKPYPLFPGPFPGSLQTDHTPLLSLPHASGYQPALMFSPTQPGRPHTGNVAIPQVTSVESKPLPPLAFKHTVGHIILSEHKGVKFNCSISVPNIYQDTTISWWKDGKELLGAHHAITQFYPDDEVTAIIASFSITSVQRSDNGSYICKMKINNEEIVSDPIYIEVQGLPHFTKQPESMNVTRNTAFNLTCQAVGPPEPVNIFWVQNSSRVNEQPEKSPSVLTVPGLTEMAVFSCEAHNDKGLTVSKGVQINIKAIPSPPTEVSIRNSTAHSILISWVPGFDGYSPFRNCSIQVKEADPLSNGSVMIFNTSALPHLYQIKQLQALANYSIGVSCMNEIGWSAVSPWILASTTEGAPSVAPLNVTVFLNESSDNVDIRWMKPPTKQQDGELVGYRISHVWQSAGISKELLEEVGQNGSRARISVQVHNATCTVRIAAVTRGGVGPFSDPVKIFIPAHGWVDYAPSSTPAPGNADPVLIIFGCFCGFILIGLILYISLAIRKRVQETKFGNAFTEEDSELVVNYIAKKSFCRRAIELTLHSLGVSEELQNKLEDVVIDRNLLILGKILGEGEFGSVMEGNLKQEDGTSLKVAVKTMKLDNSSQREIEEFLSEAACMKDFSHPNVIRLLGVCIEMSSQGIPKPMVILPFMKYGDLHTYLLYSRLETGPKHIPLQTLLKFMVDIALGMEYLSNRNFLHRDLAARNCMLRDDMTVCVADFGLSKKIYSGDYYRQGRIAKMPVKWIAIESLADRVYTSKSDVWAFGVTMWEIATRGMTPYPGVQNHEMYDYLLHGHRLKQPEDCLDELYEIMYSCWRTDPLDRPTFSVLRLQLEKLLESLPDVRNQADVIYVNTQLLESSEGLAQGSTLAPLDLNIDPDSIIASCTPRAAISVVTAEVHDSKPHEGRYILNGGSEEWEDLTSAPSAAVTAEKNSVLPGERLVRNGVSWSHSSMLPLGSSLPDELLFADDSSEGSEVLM
Particulars: at 0.1 µM.

The target in assay [17] is T1, Tyrosine-protein kinase Mer (Homo sapiens). Particulars: at 1 µM.
The target in assay [18] is Hepatocyte growth factor receptor (Homo sapiens) (UniProt P08581). Particulars: at 0.1 µM.
Chain of Hepatocyte growth factor receptor (Homo sapiens) (P08581 whole entry): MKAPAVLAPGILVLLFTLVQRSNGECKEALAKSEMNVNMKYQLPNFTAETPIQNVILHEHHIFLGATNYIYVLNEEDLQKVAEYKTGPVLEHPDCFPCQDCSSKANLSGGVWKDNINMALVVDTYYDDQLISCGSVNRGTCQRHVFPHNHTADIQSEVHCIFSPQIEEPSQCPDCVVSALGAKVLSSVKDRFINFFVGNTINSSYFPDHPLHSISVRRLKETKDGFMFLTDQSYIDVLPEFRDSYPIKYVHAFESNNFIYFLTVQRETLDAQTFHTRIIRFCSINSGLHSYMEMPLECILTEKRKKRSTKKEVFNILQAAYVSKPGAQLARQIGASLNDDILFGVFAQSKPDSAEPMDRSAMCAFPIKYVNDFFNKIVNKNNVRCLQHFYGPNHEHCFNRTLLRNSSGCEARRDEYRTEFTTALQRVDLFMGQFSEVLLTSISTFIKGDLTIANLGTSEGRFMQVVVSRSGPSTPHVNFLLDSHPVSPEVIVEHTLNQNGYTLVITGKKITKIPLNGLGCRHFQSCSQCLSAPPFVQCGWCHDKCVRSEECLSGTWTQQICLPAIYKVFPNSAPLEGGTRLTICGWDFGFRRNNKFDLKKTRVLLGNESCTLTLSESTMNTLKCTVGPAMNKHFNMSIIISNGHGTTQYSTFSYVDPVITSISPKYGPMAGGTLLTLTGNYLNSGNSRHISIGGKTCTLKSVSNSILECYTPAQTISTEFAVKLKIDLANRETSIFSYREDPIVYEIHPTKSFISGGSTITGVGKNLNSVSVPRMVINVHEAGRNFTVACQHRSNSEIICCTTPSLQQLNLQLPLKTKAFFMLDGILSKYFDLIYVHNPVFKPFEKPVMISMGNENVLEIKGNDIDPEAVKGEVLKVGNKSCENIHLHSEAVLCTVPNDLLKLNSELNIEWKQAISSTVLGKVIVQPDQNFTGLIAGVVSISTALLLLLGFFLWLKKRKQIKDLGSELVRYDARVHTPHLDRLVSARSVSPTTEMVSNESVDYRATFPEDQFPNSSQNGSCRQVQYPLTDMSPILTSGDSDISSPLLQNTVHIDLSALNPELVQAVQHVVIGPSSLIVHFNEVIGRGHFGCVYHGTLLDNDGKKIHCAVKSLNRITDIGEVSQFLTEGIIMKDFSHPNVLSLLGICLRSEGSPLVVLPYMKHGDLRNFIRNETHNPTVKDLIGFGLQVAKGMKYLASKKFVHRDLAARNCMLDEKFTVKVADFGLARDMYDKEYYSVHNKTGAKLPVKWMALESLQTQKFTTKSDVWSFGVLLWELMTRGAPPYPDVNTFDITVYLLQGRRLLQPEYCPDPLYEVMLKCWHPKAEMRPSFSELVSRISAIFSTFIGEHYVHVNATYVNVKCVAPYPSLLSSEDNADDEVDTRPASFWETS
For assay [19] the target is unchanged. Particulars: at 1 µM.
Assay [20] addresses T2, Muscle, skeletal receptor tyrosine-protein kinase (Homo sapiens) (UniProt O15146).
T2 sequence (whole entry): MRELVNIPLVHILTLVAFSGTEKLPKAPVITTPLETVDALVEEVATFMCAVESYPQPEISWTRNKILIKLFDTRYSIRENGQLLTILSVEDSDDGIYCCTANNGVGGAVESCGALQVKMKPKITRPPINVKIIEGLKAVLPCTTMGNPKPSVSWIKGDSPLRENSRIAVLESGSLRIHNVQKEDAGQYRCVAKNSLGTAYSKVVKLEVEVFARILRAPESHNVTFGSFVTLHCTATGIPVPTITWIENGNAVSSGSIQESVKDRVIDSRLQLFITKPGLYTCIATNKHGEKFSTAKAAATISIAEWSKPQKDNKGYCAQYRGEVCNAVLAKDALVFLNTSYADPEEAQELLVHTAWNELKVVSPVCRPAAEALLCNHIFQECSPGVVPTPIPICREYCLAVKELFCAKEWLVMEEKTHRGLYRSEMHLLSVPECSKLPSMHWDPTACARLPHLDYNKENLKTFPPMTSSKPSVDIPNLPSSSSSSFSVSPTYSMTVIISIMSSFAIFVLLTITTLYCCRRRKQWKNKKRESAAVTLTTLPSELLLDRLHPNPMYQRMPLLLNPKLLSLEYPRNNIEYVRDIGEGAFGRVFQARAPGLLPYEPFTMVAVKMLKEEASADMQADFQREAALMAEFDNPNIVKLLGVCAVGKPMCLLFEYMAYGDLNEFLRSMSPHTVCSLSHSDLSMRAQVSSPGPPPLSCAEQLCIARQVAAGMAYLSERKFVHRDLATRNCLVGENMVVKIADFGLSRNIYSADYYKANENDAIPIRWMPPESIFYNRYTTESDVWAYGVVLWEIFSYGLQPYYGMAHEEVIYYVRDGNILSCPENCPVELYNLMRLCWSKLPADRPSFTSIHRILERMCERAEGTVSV
Particulars: at 0.1 µM.

Chain of Tyrosine-protein kinase Lck (Homo sapiens) (P06239 2-509 limits assumed): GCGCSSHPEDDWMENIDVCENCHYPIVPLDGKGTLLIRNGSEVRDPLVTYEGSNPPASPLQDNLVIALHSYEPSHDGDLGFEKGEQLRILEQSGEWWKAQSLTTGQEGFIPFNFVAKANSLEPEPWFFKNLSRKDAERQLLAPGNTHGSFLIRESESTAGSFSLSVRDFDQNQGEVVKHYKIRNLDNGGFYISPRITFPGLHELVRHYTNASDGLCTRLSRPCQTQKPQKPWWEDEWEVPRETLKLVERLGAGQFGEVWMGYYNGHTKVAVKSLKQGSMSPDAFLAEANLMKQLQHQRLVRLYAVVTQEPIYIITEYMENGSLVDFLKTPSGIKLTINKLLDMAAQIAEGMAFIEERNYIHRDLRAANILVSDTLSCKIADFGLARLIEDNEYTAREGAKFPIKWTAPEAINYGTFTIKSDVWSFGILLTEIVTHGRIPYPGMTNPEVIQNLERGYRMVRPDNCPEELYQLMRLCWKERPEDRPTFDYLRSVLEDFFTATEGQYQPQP
Chain of Mast/stem cell growth factor receptor Kit (Homo sapiens), P10721 [D816V] (P10721 whole entry D816V): as the sequence (P10721 whole entry T670I) above, with I670T, D816V counted along it
Chain of Tyrosine-protein kinase Lyn (Homo sapiens) (P07948 2-512 limits assumed): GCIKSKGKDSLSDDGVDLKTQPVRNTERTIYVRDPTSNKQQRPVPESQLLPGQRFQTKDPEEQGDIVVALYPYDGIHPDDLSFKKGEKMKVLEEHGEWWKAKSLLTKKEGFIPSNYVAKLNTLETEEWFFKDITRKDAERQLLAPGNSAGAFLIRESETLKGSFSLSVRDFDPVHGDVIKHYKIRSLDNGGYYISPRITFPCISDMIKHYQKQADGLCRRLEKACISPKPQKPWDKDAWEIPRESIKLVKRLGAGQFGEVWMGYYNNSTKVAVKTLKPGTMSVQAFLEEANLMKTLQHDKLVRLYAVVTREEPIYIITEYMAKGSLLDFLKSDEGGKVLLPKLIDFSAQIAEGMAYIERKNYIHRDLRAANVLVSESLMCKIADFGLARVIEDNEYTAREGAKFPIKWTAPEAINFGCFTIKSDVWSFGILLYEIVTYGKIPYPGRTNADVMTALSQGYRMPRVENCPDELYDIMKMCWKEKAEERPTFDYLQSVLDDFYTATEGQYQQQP
Chain of Mast/stem cell growth factor receptor Kit (Homo sapiens) (P10721 whole entry): as the sequence (P10721 whole entry T670I) above, with I670T counted along it

On to `COc1ccc(-c2cc3c(N)ncnc3o2)cc1`, for which the inhibition in assay [1] was 8.52%; in [2], 1.15%; in [3] it was 0.89%; in assay [4] it was -0.3%; in assay [5], -2.59%; in assay [6] it was 4.17%. Besides, the inhibition in [7] is 2.93%; in [8], 0.2%; in assay [9], 5.93%; in assay [10] it was -0.7%; in assay [11] it was 0.01%; in [12], -0.81%. In addition, the inhibition in assay [13] is 3.66%; in assay [14], 1.13%; in assay [15] it was 3.28%; in assay [16], 0.56%; in assay [17], 2.01%; in assay [18] it was -2.37%. Also, the inhibition was 0.32% in assay [19] and -1.04% in assay [20].

Turning to `Clc1ccc(-c2nn3ncccc3c2-c2ccnc(Nc3ccccc3)n2)cc1`, the inhibition was 66.9% in assay [1]; 1.51% in [2]; -1.04% in assay [3]; -3.61% in assay [4]; 9.51% in [5]; 3.31% in assay [6]. The inhibition in assay [7] came to 39.8%; in assay [8], 13.9%; in assay [9], 60%; in assay [10], 1.38%; in [11] it was 3.81%; in assay [12] it was 7.57%. Also, the inhibition amounted to 40.7% in assay [13]; 4.2% in [14]; 35.4% in assay [15]; 0.11% in assay [16]; 6.33% in assay [17]; 4.95% in assay [18]. Moreover, the inhibition amounted to 4.06% in assay [19] and 1.49% in assay [20].

For `CNC(=O)c1cccc(C#Cc2cncnc2Nc2ccc(OCc3cccc(F)c3)c(Cl)c2)c1`, the inhibition was 8.09% in assay [1]; 0.89% in assay [2]; 3.12% in [3]; 0.83% in assay [4]; 3.3% in assay [5]; 1.32% in [6]. The inhibition in assay [7] stood at 5.48%; in assay [8], 1.2%; in [9], 1.35%; in assay [10], 1.28%; in assay [11], 0.16%; in [12], 3.69%. The inhibition in [13] is 5.89%; in assay [14], 2.02%; in [15], 2.83%; in assay [16], 1.54%; in assay [17], 2.26%; in assay [18], 3.13%. For the same compound, the inhibition in assay [19] is 5.11%; in assay [20] it was -0.28%.

Turning to `Fc1ccc(-c2cc(-c3c[nH]nc3-c3ccccn3)ccn2)cc1`, the inhibition is 6.81% in assay [1]; 1.94% in assay [2]; 4.27% in assay [3]; 4.29% in assay [4]; 8.03% in assay [5]; -3.44% in [6]. Also, the inhibition in assay [7] was found to be 1.08%; in [8], 1.94%; in assay [9], 2.35%; in assay [10], 4.6%; in assay [11], 5.88%; in [12], 6.32%. The inhibition in assay [13] came out at 8.49%; in assay [14], 5.14%; in assay [15] it was 7.44%; in assay [16], 1.96%; in assay [17], 2%; in assay [18] it was 6.72%. Also, the values for the inhibition in [19] and in assay [20] were 8.44% and 2.06%, respectively.

For the compound `c1ccc(-c2nc3n(c2-c2ccc4c(c2)OCO4)CCC3)nc1`, the inhibition in assay [1] is 1.73%; in [2] it was 2.63%; in assay [3], 0.34%; in assay [4] it was 2.34%; in [5] it was 2.64%; in assay [6] it was -1.47%. Moreover, the inhibition was -1.27% in assay [7]; 0.66% in assay [8]; 3.01% in assay [9]; 0.09% in assay [10]; 0.36% in assay [11]; 1.78% in [12]. Besides, the inhibition in [13] turned out to be 2.26%; in assay [14] it was 0.94%; in [15], 0.92%; in [16] it was 1.83%; in [17] it was 0.66%; in [18], 2.27%. In addition, the inhibition was -1.42% in assay [19] and 0.55% in [20].

For the compound `CS(=O)(=O)CCNCc1coc(-c2ccc3ncnc(Nc4ccc(OCc5ccccc5)cc4)c3c2)c1`, the inhibition in assay [1] came out at 8.33%; in [2], 0.03%; in assay [3], 1.72%; in assay [4], 2.17%; in assay [5], 3.24%; in [6], 0.76%. The inhibition in [7] came out at 2.94%; in [8], 3.8%; in assay [9] it was 14.4%; in assay [10], 4.91%; in assay [11], 11.4%; in assay [12] it was 3.61%. The inhibition in assay [13] was determined as 8.56%; in assay [14] it was 3.96%; in assay [15] it was 6.66%; in assay [16], 5.03%; in assay [17], 29.9%; in assay [18], 9.58%. Moreover, the inhibition turned out to be 9.58% in assay [19] and 2.22% in [20].

Regarding `O=C(O[C@H]1CN[C@H](C#Cc2cc3ncnc(Nc4ccc(Cc5ccccc5)cc4)c3s2)C1)N1CCOCC1`, the inhibition in [1] is 3.44%; in assay [2], 8.25%; in [3] it was 1.8%; in [4], 1.94%; in assay [5], 0.93%; in [6], -0.42%. For the same compound, the inhibition is -0.08% in assay [7]; 2.19% in assay [8]; 8.13% in assay [9]; 1.17% in [10]; 0.57% in [11]; 0.85% in [12]. Also, the inhibition in [13] is 4.14%; in assay [14], 0.33%; in [15] it was 3.75%; in assay [16], -0.63%; in assay [17] it was 2.01%; in [18], -1.3%. Also, the inhibition in assay [19] is 4.56%; in [20], -0.21%.

By inhibition is commonly meant the drop in the measured response relative to a control, in per cent.
